The text below walks through data of PubChem BioAssay AID1946 (Johns Hopkins Ion Channel Center, 2009).

Screen size: about 2,400 compounds; about 180 (7.5%) were called active. Only a selection was taken, and actives are over-represented in it overall. A number with no mark means an inactive call.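 The calls were made as follows: active = readout below zero, meaning a drop past 3 SD under the dofetilide-free negative control mean; inactive = the rest.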

Chain of Potassium voltage-gated channel subfamily KQT member 2 (Rattus norvegicus) (O88943 whole entry, looked up): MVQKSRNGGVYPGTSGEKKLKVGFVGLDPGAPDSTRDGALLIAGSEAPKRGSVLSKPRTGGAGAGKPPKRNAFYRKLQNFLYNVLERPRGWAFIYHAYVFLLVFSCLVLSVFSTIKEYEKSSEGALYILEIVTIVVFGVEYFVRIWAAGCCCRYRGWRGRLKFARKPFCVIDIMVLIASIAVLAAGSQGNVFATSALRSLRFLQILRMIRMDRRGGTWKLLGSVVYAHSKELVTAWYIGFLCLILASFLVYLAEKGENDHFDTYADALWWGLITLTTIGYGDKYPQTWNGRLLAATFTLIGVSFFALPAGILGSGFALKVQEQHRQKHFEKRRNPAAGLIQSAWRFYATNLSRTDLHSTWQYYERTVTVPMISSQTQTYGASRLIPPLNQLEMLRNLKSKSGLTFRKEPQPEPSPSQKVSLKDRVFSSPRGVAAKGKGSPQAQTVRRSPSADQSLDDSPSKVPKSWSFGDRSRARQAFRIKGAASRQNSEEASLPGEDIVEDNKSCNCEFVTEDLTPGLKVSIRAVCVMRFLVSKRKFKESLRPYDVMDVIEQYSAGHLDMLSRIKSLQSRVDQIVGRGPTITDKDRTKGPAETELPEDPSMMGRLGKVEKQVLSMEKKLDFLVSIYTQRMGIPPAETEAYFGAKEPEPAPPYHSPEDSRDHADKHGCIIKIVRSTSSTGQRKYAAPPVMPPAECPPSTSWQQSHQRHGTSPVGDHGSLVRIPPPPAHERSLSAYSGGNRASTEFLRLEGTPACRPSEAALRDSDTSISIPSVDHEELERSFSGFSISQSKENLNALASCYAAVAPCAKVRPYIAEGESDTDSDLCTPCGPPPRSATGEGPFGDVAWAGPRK

The test concerns the target Potassium voltage-gated channel subfamily KQT member 2 (Rattus norvegicus) (UniProt O88943). As to the kind of experiment: KCNQ2 blockade in CHO cells – cell-based, FluxOR thallium flux, counter-screen for hERG block protector project, confirmation (AID 1946). Particulars: FluxOR thallium flux fluorescence, at 10 µM, active compounds read low. On the technique in general: A counterscreen serves to expose hits that act by an unwanted route or on another target.
For `O=c1[nH]c(O)c(/C=C2/C=CC(c3cc(Cl)ccc3Cl)=N2)c(=O)[nH]1`, the activity change vs negative control is -2.7% (active).

On to `Cc1ccc(-n2c(O)c(/C=N/Nc3ccccc3)c(=O)[nH]c2=O)cc1C`, for which the activity change vs negative control was 18.8%.

Turning to `O=C1NC(=O)N(c2ccccc2)C(=O)/C1=C/c1ccc(Sc2ccccc2)o1`, the activity change vs negative control was -2.5% (active).

Regarding `COc1ccc2c(c1)/C(=C/c1cnc[nH]1)C(=O)N2`, the activity change vs negative control was 28% [zero marks the 3-SD hit cutoff].

With `Oc1cccc2cccnc12`, the activity change vs negative control is 24.3% [zero marks the 3-SD hit cutoff].

With `Cc1ccccc1N1C(=O)/C(=C/c2ccco2)C(=O)NC1=S`, the activity change vs negative control is 15%.

On to `NCCc1ccc(S(N)(=O)=O)cc1`, for which the activity change vs negative control was -1.5% [zero marks the 3-SD hit cutoff] (active).

Take `COc1ccc2c3c1OC1C(O)C=CC4C(C2)[N+](C)(C)CCC341` (stereo not given): the activity change vs negative control is 11.5%.

With `CC(=NCc1ccco1)c1c(O)n(-c2ccc(C)cc2)c(=O)[nH]c1=O`, the activity change vs negative control was 18.6%.

In the case of `CCOC(=O)c1c(NS(=O)(=O)c2ccccc2)n(CCCOC)c2nc3ccccc3nc12`, the activity change vs negative control was 1.7% [zero marks the 3-SD hit cutoff].

`CN1C(=O)/C(=C/c2ccc(Cl)s2)C(=O)NC1=S`: the activity change vs negative control is 9.5%.

As to `C1CCC2S[C@H]3CCCCC3NC2C1` (stereo not given in full), the activity change vs negative control was 6.1% [zero marks the 3-SD hit cutoff].

In the case of `COc1ccccc1N1CCN(Cc2ccc(F)cc2)CC1`, the activity change vs negative control was 8.2%.

Consider `Cc1nc2ccccc2c(=O)n1-c1cc([N+](=O)[O-])cc([N+](=O)[O-])c1`, for which the activity change vs negative control was -5.3% (active).

Regarding `CCCc1[nH]nc2c1C1(C(=O)N(Cc3ccccc3)c3ccccc31)C(C(=O)OC)=C(N)O2` (stereo not given), the activity change vs negative control was 3.3% [zero marks the 3-SD hit cutoff].

Turning to `O=c1c2cc(Br)ccc2[nH]c(=S)n1-c1ccccc1`, the activity change vs negative control was 9.1% [zero marks the 3-SD hit cutoff].

For the compound `C=CCn1c(O)c(/C=C2/C=c3ccccc3=N2)c(=O)[nH]c1=S`, the activity change vs negative control was 3.2%.

Turning to `Cc1ccc(S(=O)(=O)NC(Cc2cnc[nH]2)C(=O)O)cc1` (stereo not given), the activity change vs negative control is 7.9% [zero marks the 3-SD hit cutoff].

`O=C(O)CCC(=O)NCCC1=c2ccccc2=N/C1=C\c1c(O)n(Cc2ccc(F)cc2)c(=S)[nH]c1=O`: the activity change vs negative control is -3.3% (active).

For `N#CC1=C(N)Oc2c(c(=O)oc3ccccc23)C1c1cccnc1` (stereo not given), the activity change vs negative control was 7.9% [zero marks the 3-SD hit cutoff].

For the compound `CN1C(=O)/C(=C\c2ccc(Br)s2)C(=O)NC1=S`, the activity change vs negative control is 6.5%.

On to `CCOC(=O)Cn1cc([N+](=O)[O-])nc1[N+](=O)[O-]`, for which the activity change vs negative control is 14.6% [zero marks the 3-SD hit cutoff].

`O=C(O)c1c[nH]c2ccc(S(=O)(=O)N(CCCl)CCCl)cc12`: the activity change vs negative control is 14% [zero marks the 3-SD hit cutoff].

Consider `O=C1NC(=O)C(=Cc2ccc(-c3ccc(Cl)cc3)o2)C(=O)N1`, for which the activity change vs negative control is 11%.

As for `O=c1[nH]c(=S)[nH]c(O)c1/C=C1/C=c2ccccc2=N1`, the activity change vs negative control was -4.3% (active).

For the compound `O=C1CC(=O)N(c2cccc(C(F)(F)F)c2)C(=O)N1`, the activity change vs negative control is 10.7% [zero marks the 3-SD hit cutoff].

For the compound `O=C1NC(=S)N(c2ccc(F)cc2)C(=O)/C1=C/c1ccco1`, the activity change vs negative control was 22.1%.

Take `O=C(Cn1ncc2c3ccccc3n(Cc3ccccc3F)c2c1=O)N1CCC2(CC1)OCCO2`: the activity change vs negative control was 64.8%.

On to `CCCCn1c(O)c(C(CC)=Nc2ccc(OCC)cc2)c(=O)[nH]c1=O`, for which the activity change vs negative control was 3.2%.

As for `O=c1[nH]c(=S)[nH]c(O)c1N=Nc1ccc(S(=O)(=O)N2CCc3ccccc32)cc1`, the activity change vs negative control was 7.8%.
